# Compound activity: PubChem BioAssay, National Center for Advancing Translational Sciences (NCATS)
# TRHR agonist: agonists of human TRH receptor | TRHR cells, calcium flux fluo-8, FDSS agonist mode | activation, % at 2 µM | 0.18% of 360,000 active | AID 493084; in the data active = activation above about 30%; also: 0% is about no effect
# Target sequence (P34981 whole entry, looked up): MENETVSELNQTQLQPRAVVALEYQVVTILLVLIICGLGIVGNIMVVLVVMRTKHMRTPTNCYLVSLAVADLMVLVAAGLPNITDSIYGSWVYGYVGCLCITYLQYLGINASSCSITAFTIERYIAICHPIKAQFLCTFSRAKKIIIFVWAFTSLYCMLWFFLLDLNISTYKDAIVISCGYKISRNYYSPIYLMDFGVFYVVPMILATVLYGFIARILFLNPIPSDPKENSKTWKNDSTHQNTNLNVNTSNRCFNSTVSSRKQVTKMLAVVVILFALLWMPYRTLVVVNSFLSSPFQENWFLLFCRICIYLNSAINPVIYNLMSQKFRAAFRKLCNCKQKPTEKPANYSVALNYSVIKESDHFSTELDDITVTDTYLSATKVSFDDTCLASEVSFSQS
#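 Agonist-mode FDSS calcium read (Ex 480/Em 530, 1 s cycles) in 1536-well TRHR cells with fluo-8 dye, after 10-cycle baseline and 23 nL compound addition; TRH at EC20 (10 nM final) added afterwards for the enhancer phase.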
# TRHR enhancer: TRH receptor (human) allosteric enhancement. TRHR cells, fluo-8 calcium fluorescence, EC20 TRH enhancement. enhancement, % at 2 µM. 0.66% of 360,000 active; in the data active = enhancement above about 30%; also: 0% is about no effect
#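 Enhancer read-out: after compound pinning and an initial kinetic agonist-mode read, an EC20 of TRH (10 nM final) was injected and fluo-8 calcium signal (Ex 480/Em 530) followed at 1 s/cycle for 100 cycles in TRHR-expressing cells.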
# PTHR1 agonist: PTHR1 (human) receptor agonism; Q03431; HEK293 GP2 PTHR1 cells, GloSensor cAMP luminescence, 1 h; Potency, µM (top dose mostly 115 µM), for inactives: at the top dose activation, actives largely listed as activators; 0.075% of 410,000 active; AID 743266; also: potency is read from the fitted curve at half-maximal effect; nearly all actives have a fitted effect of over 55% in size
#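 HEK-293-derived GP2 cells expressing PTHR1 and a GloSensor cAMP reporter, 3,000/well, plated overnight, given luciferin plus IBMX (each 0.5 mM as added) for 1 h at 37 °C, then compound for 1 h at 37 °C. Luminescence was read after 15 min at room temperature.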
# GLP1R ag: activates the human GLP-1 receptor; P43220; HEK293 GLP-1R CRE-luciferase, luminescence, 4-6 h; cells express a hypersensitive GLP-1R form; Potency, µM (highest dose often 45.6 µM), for inactives: at the top dose activation, hits mostly activators; AID 624172; 0.007% of 380,000 active; also: potency is read from the fitted curve at half-maximal effect; % of control where 0% means no effect
# GLP1R inv ag: inverse agonists of human GLP-1 receptor; P43220; HEK293 GLP-1R CRE-luciferase, luminescence, 24 h; GLP-1R form is constitutively active; Potency, µM (highest dose often 38.3 µM), for the others: at the highest dose activity change, negative = inhibition, usual class: inhibitors; 1.6% of 410,000 active; also: potency is read from the fitted curve at half-maximal effect; % is scaled to controls: 0 for no effect and ±100 for the full control effect; nearly all actives have a fitted effect of over 55% in size
#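 Stable HEK293 clone (constitutively active GLP-1R + cAMP-response luciferase); 200 cells/uL plated, 12 h pre-culture, compound 24 hr, 37 deg C/5% CO2; detection reagent 12 min RT; luminescence.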
# GLP1R cytotox: cytotoxicity counter-screen for GLP-1 receptor inverse agonists. AID 624418. Potency, µM (series often up to 38.3 µM), without a hit: at the top dose activity change, negative = inhibition, most hits filed as inhibitors. HEK293 cAMP-luciferase reporter cells, luminescence, 24 h. 0.13% of 410,000 active;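 also: loss of luciferase light is scored as toxicity; potency is read from the fitted curve at half-maximal effect; % is scaled to controls: 0 for no effect and ±100 for the full control effect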
#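 Quantitative HTS format, 1536 wells, 200 cells/uL seeded. Compounds: 23 nL, 24 h, 37 °C. Detection: luciferase reagent, luminescence at 12 min RT; decreased signal taken as cytotoxic.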
# * hit, by the source's call; i = inactive; ? = inconclusive; / = not tested or not shown; [ ] = another dose, or the depositor's remark. Only some compounds are listed: those with a hit (about 2.4% of all), similar ones and a draw of the others. Unless noted, calls follow the shape of the dose curve; as a rule, active = well fitted curve in the direction sought with a large enough effect; inconclusive = small, poorly fitted or top-dose-only effect, or another doubt; inactive = no such curve, though single readings can be large; an effect the other way counts as inactive or inconclusive.
SMILES,TRHR agonist,TRHR enhancer,PTHR1 agonist,GLP1R ag,GLP1R inv ag,GLP1R cytotox
O=C(/C=C/c1ccc2c(c1)OCO2)NCCSCc1ccc(Cl)cc1,2,-1,-4%[57.5 µM],10%,5µM*,-13%
CC(C)Cc1ccc(C(C)C(N)=Nc2ccc(O)cc2)cc1 (stereo not given),/,/,-6%,13%,13µM*,?
CCCCn1c(N)c(Br)c(=O)[nH]c1=O,0,-2,-14%,5%,38%,-4%
CN(C)C(CNC(=O)c1cc(S(=O)(=O)N(C)c2ccc(F)cc2)ccc1Cl)c1ccco1 (stereo not given),0,-6,i,6%,?,11%
COc1ccc(N2CCN(C(=O)NC34CC5CC(CC(C5)C3)C4)CC2)cc1,-1,-6,-33%,-3%,7.9µM*,-21%
O=C(NCC1CC1(Cl)Cl)Nc1ccc(Cl)c(Cl)c1 (stereo not given),2,-9,-20%,10%,?,-23%
CCCCNc1c2c3c(cccc3n(C)c1=O)C(=O)c1ccccc1-2,94*,-4,i,9%,-10%,243%
COc1ccccc1C(=O)N(CCC1CCCN1C)c1nc2ccccc2s1 (stereo not given),2,4,-28%,-4%,3.5µM*,-17%
CN1C(=O)/C(=C/c2ccccc2OCc2cccc(F)c2)N(C)C1=S,1,-1,-19%,12%,5.6µM*,-4%
CCN(CC)c1ccc(/C=N/NC(=O)c2cc(C)nc3ccccc23)cc1,0,0,-38%,1%,?,2%
COc1ccccc1-c1oc2ccccc2c1C#CC(C)(C)O,0,-23,-25%,14%,10µM*,6%
O=C1N[C@@H](Cc2c[nH]c3ccccc23)COC(=O)[C@@H](Cc2ccc(F)cc2)C/C=C\C[C@H]1CC(=O)N(CCO)Cc1ccccc1,/,/,-1%,-6%,8.9µM*,?
Cc1ccc(-c2nc3ccc(Cl)cn3c2CC(C)(C)C)cc1,/,/,-31%,-3%,17%,10%
O=c1c2c(nc(NCCO)n1CC1CCCCC1)-c1ccccc1CC21CCCC1,0,-17,i,1%,4µM*,?
Cc1ccc(C)c(N(CC(=O)Nc2cc(Cl)ccc2Oc2ccccc2)S(C)(=O)=O)c1,1,-3,-18%[57.5 µM],-8%,5µM*,-2%
CCN(CC)CCNC(=O)c1cc2cc(Br)ccc2s1,2,4,-1%,-3%,3.2µM*,31%
O=C(N/C(=C\c1ccccc1)C(=O)N1CCOCC1)c1ccc(Br)o1,1,4,i,9%,-29%,18%
CC(C)(C)OC(=O)N1CCC(c2c(C(=O)NCC3CCN(C4CCCC4)C3)cnn2-c2cccc(Cl)c2)CC1 (stereo not given),-1,-5,-14%,4%,13µM*,?
Cc1ccc(C(=O)OCC(=O)Nc2ccccc2Cl)c(O)c1,0,0,-13%,-3%,3%,3%
CCS(=O)(=O)N1CCc2cc(C(=O)Nc3ccc(C(=O)OC)cc3)ccc21,0,-8,-25%,/,5%,2%
COc1ccc(C(=O)Cn2c(NCCCO)nc3ccccc32)cc1,/,/,-57%,-3%,-17%,-14%
CC1CCN(c2ccc(C(=O)N3CCOCC3)cc2[N+](=O)[O-])CC1,/,/,i,7%,2%,-22%
COc1ccccc1CCN=C(N)NS(=O)(=O)c1cccs1,-1,-1,-8%,12%,13%,3%
CCCCCCSc1cccc(-c2nc3cc(C)ccn3c2NCc2ccccc2)c1,0,2,-25%,0%,5µM*,?
CN1CCN(C(=O)c2ccc(CS(=O)Cc3ccc(Cl)cc3)o2)CC1 (stereo not given),1,-1,i,-4%,-12%,-2%
SMILES,TRHR agonist,TRHR enhancer,PTHR1 agonist,GLP1R ag,GLP1R inv ag,GLP1R cytotox
O=C(CSc1nnc(-c2ccncc2)o1)NC1C2CC3CC(C2)CC1C3 (stereo not given),0,31*,i,-4%,-27%,-4%[1.53 µM]
COC(=O)NCC(c1ccco1)N1CCN(c2ccc(F)cc2)CC1 (stereo not given),0,4,i,5%,-12%,-11%
Cc1ccc(S(=O)(=O)N(CC(=O)Nc2cccc([N+](=O)[O-])c2)C2CCCCC2)cc1,0,-2,-4%[57.5 µM],0%,11µM*,-8%
CCc1ccc(-n2nc(C)c3c(C(=O)Nc4cccc(C(F)(F)F)c4)cc(C)nc32)cc1,2,-6,-43%,/,2.2µM*,-27%
CCCNC(=O)C1(C)CCCN(Cc2cccc3ccccc23)C1 (stereo not given),/,/,i,8%,10µM*,-8%
O=C(O)C1CC(c2ccc(F)cc2)=NO1 (stereo not given),1,-4,-18%[57.5 µM],-1%,2%,3%
O=C(CCC(=O)N1CCN(c2ccc(F)cc2)CC1)c1ccc(Cl)cc1,1,-6,-22%,1%,?,-2%
CC(C)(C)c1cc(OC(=O)C2CCCC2)ccc1O,2,-7,i,-9%,7%,2%
O=C(CCNC(=O)c1ccccc1)N=Nc1c(O)[nH]c2ccccc12,0,4,/,/,/,/
CCCCC1C2=C(CC(C)(C)CC2=O)OC2=C1C(=O)CC(C)(C)C2,1,0,i,4%,8.9µM*,-7%
Cc1[nH]c(=S)c(C#N)c(C)c1CC(=O)c1ccc(Br)cc1,0,6,14µM*,0%,-19%,-2%
COc1ccc(CCNc2oc(COc3ccccc3)nc2C#N)cc1,0,-4,-9%,3%,?,-3%
CCOC(=O)C1CCN(c2nc3ccccc3nc2C(C#N)C(=O)OC(C)C)CC1 (stereo not given),2,-8,-23%,2%,-18%,8%
COc1ccc(NC(=S)N(CCC(C)C)C(C)c2ccncc2)cc1 (stereo not given),0,-2,i,8%,?,-3%
CN(C)S(=O)(=O)c1ccc(Cl)c(NC(=O)CN2C(=O)NC3(CCCC3)C2=O)c1,0,-1,-2%,4%,5%,-12%
